Common to all, as to parameters: scale not given: direction of the effect not stated beside the values
Assay [1] has as its target Protein translocase subunit SecA (Escherichia coli (strain K12)) (UniProt P10408). In words: Assay to Identify E. coli SecA ATPase Inhibitors. Type of assay: functional. As to conditions: 30 µM.
The target in assay [2] is T1, Ubiquitin-activating enzyme e1, putative (Leishmania donovani (strain BPK282A1)) (UniProt E9BSI1).
T1 sequence (whole entry): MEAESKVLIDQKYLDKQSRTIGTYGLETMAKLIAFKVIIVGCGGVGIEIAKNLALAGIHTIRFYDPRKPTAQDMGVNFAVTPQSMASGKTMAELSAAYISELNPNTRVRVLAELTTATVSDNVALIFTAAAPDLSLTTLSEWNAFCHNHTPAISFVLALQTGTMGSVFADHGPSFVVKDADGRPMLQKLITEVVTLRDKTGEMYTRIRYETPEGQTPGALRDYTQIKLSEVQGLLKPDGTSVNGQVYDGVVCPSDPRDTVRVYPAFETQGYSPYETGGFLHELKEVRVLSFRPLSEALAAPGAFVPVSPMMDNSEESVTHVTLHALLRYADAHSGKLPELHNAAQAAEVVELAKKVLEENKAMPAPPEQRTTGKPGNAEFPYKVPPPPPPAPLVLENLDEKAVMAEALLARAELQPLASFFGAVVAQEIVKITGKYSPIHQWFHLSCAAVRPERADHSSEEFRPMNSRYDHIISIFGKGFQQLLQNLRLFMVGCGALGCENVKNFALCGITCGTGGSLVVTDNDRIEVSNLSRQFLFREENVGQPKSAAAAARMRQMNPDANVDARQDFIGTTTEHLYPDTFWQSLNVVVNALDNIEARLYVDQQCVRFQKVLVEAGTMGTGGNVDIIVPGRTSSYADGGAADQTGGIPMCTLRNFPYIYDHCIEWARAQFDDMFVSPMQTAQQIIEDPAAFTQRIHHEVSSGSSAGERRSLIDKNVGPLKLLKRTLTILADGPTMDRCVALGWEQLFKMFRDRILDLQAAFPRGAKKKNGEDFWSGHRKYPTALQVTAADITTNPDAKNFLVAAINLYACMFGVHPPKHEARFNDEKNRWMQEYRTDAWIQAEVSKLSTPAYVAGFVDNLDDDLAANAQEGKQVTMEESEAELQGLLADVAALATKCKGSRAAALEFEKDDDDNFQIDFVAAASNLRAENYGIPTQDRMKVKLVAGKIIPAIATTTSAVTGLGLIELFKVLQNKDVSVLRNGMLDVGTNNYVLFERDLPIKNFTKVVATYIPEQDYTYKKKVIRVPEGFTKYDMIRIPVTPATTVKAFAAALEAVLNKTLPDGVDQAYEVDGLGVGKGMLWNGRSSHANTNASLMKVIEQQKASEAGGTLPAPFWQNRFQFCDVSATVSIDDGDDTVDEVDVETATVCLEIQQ
In words: Leishmania donovani Ubiquitin Activating Enzyme (LdE1). As to conditions: 30 µM. Format: functional.

Assay [3] addresses AMP-activated protein kinase, AMPK (Homo sapiens) (UniProt P54646+O43741+P54619+Q9UGJ0+Q9Y478+Q13131+Q9UGI9). Description: AMP-dependent Kinase enzyme assay. An in vitro enzyme assay that detects ADP turnover that is directly proportional to AMPK activity. This uses naive AMPK that is activated during the assay with MK-8722. Type of assay: functional. To be noted: 30 µM.
Assay [4] has as its target Sialic acid-binding Ig-like lectin 9 (Homo sapiens) (UniProt Q9Y336). Description: Hs-Siglec9 ALPHAscreen SOP 20170721. As to conditions: 10 µM. On the technique in general: Alpha assays give light when donor and acceptor beads are brought close together.
Another assay relates to Trypanosoma cruzi. In words: Trypanosoma cruzi phosphomannomutase and mannose-1-phosphate guanylyltransferase assay. To be noted: 10 µM. Format: functional.
Assay [5] concerns the target T2, Arginase-2, mitochondrial (Homo sapiens) (UniProt P78540).
T2 sequence (whole entry): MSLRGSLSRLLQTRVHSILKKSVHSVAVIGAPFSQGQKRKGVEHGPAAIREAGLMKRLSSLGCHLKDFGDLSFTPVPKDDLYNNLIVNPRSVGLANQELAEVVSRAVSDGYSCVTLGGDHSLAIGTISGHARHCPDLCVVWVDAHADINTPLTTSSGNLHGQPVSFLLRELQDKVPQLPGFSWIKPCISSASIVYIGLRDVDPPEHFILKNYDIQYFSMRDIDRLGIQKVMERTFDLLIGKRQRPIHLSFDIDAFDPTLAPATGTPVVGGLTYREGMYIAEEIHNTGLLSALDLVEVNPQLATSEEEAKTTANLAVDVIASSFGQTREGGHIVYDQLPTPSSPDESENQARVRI
In words: in vitro enzyme assay to detect the production of urea directly proportional to the activity of Arginase II. Note: in the data most compounds retested in dose-response had high values. Type of assay: functional. As to conditions: 33.3 µM.

Assay [6] deals with T3, Proteasome subunit beta (Trypanosoma cruzi) (UniProt O96673).
T3 sequence (whole entry): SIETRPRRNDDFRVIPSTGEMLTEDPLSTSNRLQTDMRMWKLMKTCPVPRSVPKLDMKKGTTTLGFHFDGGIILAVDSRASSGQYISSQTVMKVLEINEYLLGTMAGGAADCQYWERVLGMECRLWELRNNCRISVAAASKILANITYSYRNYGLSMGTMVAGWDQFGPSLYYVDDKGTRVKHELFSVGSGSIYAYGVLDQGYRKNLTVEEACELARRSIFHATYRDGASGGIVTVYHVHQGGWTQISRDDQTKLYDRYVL
In words: Trypanosoma cruzi proteasome chymotrypsin-like activity (TcProtChymo) assay. Note: in the data most compounds retested in dose-response had high values. Type of assay: functional. To be noted: 9.37 µM.

For a further assay, the species on record is Homo sapiens. In words: To identify inhibition of the IFN signalling (Jak-Stat) pathway via expression of an eGFP reporter gene under the control of an IFN-stimulated response element (ISRE) containing MxA promoter. Format: functional. As to conditions: 30 µM.
Assay [7] addresses T4, Tyrosyl-tRNA synthetase, putative (Trypanosoma cruzi (strain CL Brener)) (UniProt Q4DSP6).
T4 sequence (whole entry): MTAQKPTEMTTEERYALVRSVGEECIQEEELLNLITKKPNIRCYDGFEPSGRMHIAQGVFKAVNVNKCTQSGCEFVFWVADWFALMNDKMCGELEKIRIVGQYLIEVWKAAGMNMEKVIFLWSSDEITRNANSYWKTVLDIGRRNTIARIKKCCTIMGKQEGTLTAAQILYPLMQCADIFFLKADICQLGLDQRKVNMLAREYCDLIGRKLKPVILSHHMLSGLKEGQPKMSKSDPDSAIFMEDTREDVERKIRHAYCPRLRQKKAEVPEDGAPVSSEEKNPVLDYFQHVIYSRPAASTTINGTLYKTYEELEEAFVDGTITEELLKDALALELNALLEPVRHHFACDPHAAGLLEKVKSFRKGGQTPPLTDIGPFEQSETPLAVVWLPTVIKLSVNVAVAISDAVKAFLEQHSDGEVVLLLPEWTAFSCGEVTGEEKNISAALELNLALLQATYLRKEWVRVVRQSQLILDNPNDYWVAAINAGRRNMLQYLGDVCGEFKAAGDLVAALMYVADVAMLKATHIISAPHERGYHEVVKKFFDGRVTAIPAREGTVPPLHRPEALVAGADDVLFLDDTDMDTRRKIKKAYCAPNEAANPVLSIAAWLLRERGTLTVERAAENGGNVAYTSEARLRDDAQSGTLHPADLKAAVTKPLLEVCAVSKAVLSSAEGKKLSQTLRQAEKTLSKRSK
Description: Trypanosoma cruzi tyrosyl tRNA synthetase (TcYRS) _High Tyrosine SOP. Note: in the data most compounds retested in dose-response had high values. Format: functional. To be noted: 30 µM.

Assay [8] addresses T4, Tyrosyl-tRNA synthetase, putative (Trypanosoma cruzi (strain CL Brener)). In words: Trypanosoma cruzi tyrosyl tRNA synthetase (TcYRS) SOP. Type of assay: functional. To be noted: 30 µM.
Assay [9] has as its target Chromo domain-containing protein 1 (Saccharomyces cerevisiae (strain ATCC 204508 / S288c) (Baker's yeast)) (UniProt P32657). In words: ScCHD-1 Enzyme Inhibition Assay. Note: in the data most compounds retested in dose-response had high values. Type of assay: functional. To be noted: 30 µM.
The next assay has as its system N/A. In words: Trypanosoma cruzi proteasome luciferase counter-screen. To be noted: 9.37 µM. Type of assay: functional. Background: Counterscreens check selectivity or assay interference.

Experimental findings from ChEMBL document CHEMBL3988442, “University of Dundee, Small-Polar-MMV Screening Library” (2021) are described below.

Several values for one entry are separate records, joined by “and”; a condition that tells them apart may be missing. Identical values can stand only once. For some of these results: Potency and affinity values are given separately.

Sequence of Sialic acid-binding Ig-like lectin 9 (Homo sapiens) (Q9Y336 whole entry): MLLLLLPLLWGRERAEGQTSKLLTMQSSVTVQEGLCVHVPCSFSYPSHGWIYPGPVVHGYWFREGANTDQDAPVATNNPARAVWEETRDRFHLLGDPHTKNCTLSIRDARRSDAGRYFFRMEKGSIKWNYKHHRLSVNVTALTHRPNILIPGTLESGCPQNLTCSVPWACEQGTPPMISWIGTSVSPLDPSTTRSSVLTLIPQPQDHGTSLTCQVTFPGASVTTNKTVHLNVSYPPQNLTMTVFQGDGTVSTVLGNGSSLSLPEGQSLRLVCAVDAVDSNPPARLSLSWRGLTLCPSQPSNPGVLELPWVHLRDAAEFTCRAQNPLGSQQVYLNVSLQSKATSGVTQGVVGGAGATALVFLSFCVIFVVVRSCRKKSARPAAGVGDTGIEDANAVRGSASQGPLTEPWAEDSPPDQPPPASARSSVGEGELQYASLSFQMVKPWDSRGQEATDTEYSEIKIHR
Sequence of Protein translocase subunit SecA (Escherichia coli (strain K12)) (P10408 whole entry): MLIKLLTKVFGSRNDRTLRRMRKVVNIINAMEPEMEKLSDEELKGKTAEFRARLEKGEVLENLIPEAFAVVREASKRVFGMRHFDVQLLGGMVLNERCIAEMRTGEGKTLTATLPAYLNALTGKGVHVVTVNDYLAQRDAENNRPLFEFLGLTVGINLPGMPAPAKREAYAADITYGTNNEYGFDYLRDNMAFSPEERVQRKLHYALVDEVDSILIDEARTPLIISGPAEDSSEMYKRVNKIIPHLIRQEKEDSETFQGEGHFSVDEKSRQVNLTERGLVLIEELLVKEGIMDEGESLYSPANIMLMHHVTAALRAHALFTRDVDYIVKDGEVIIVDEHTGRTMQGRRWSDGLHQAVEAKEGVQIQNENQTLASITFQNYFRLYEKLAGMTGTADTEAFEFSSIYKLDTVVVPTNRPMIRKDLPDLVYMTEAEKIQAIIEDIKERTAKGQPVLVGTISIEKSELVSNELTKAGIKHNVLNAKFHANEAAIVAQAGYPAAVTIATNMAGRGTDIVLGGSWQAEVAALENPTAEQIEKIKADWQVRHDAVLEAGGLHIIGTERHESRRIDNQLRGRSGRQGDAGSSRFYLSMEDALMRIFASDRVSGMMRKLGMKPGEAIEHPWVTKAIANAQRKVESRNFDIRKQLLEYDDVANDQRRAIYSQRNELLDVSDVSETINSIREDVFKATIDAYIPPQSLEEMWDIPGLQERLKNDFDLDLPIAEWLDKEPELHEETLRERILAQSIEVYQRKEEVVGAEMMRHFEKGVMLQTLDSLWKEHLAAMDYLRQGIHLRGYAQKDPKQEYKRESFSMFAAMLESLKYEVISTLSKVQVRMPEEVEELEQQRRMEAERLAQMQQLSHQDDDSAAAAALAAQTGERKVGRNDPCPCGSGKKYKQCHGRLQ
Sequence of Chromo domain-containing protein 1 (Saccharomyces cerevisiae (strain ATCC 204508 / S288c) (Baker's yeast)) (P32657 whole entry, the tested form may be a part): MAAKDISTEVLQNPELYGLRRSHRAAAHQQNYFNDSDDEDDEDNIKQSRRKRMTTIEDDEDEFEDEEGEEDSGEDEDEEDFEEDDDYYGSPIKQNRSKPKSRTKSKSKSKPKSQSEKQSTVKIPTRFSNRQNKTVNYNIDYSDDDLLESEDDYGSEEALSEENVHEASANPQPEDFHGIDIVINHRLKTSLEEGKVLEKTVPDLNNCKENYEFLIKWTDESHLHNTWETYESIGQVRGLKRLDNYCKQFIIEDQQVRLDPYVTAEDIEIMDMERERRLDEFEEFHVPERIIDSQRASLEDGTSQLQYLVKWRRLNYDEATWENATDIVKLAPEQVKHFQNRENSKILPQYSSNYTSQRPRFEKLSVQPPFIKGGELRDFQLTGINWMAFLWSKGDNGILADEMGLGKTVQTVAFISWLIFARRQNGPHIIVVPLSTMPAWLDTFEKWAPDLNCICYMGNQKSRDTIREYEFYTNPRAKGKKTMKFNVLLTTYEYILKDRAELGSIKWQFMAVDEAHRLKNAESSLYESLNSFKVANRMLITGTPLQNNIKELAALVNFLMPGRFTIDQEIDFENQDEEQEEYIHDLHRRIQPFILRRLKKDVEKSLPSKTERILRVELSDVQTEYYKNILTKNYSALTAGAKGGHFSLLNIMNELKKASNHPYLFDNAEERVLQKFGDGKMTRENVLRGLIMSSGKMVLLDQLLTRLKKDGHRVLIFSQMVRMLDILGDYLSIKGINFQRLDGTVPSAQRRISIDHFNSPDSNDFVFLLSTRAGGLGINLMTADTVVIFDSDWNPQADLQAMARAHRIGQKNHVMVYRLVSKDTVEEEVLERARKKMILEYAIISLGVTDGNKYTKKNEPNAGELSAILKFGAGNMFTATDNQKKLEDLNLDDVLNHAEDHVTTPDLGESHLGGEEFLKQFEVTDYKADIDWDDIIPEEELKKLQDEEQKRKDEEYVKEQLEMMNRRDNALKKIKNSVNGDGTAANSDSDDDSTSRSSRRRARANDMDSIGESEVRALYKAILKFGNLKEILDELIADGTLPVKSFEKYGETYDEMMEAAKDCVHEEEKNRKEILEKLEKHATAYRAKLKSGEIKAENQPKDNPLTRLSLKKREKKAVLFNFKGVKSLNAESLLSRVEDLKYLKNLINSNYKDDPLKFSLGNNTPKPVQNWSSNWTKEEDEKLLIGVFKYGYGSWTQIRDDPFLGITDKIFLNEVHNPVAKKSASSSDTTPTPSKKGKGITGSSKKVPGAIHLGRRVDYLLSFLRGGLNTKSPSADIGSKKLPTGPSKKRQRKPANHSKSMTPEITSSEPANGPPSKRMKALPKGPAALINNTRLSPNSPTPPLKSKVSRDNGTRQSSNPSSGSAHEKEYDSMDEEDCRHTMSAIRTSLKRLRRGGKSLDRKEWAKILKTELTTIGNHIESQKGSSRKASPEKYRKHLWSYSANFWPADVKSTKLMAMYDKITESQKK

With `Cn1ncc2c1CCCC2NCc1cnc(-c2ccccc2)nc1` (stereo unspecified), the Percent Effect is -8.3% in assay [1]; 13.5% in assay [2]; -13.8% in [3]; 24.2% in [4]; 4.62% with Trypanosoma cruzi; -7.21% in assay [5]. Besides, the Percent Effect in assay [6] is 1.44%; in the assay filed under Homo sapiens, 22.4%; in assay [7] it was 2.46%; in assay [8] it was 18.5%; in assay [9], -12.3%.

As for `Cc1cc(C)n(CC2CCCN2C(=O)c2ccc3c(c2)OCO3)n1` (stereo unspecified), the Percent Effect is -1.47% in assay [1]; 6.33% in [2]; 1.3% in assay [3]; -3.57% in assay [4]; 2.15% in the assay with Trypanosoma cruzi; -1.5% in [5]. Also, the Percent Effect in [6] stood at 8.75%; in the assay listed under Homo sapiens, 1.15%; in assay [7] it was 2.08%; in assay [8], 2.53%; in [9], 0.284%.

Regarding `CC(C(=O)N1CCN(c2ccccc2Cl)CC1)n1cncn1` (stereo unspecified), the Percent Effect in [1] was -2.18%; in assay [2] it was 11.4%; in assay [3], 2.71%; in assay [4] it was 2.76%; in the assay with Trypanosoma cruzi, 1.33%; in [5], -1.07%. Also, the Percent Effect is 15.3% in assay [6]; 5.34% in the assay filed under Homo sapiens; 0% in assay [7]; 10.1% in assay [8]; -25.6% in assay [9].

With `CC(C)(C)c1cnc(CN2CCCC2Cn2cccn2)o1` (stereo unspecified), the Percent Effect in [1] was -0.386%; in assay [2] it was 0%; in assay [3], 6.71%; in assay [4], -3.67%; in the assay with Trypanosoma cruzi, 5.19%; in [5] it was -0.38%. Further, the Percent Effect in assay [6] was 5.16%; in the assay filed under Homo sapiens, -9.18%; in assay [7], 2.46%; in assay [8] it was 3.8%; in [9] it was -4.77%.

As for `O=C(NS(=O)(=O)c1ccc2c(c1)OCCO2)c1ccc(Br)cc1F`, the Percent Effect in [1] is -3.37%; in assay [2], -13.9%; in assay [3], 13.5%; in assay [4], 1.7%; in the assay on Trypanosoma cruzi, -2.36%; in assay [5], 1.07%. Further, the Percent Effect in assay [6] is 12%; in the assay listed under Homo sapiens, -21.1%; in [7] it was -13.5%; in assay [8], -15.2%; in assay [9], -10.5%.

As for `O=C(c1ccncc1)N1CCC(c2nc(O)cc(-c3ccncc3)n2)C1` (stereo unspecified), the Percent Effect was -4.75% in assay [1]; 21.3% in assay [2]; 0.106% in assay [3]; -1.99% in assay [4]; 0.984% in the assay with Trypanosoma cruzi; -2.1% in assay [5]. In addition, the Percent Effect in the assay with N/A was 6.33% and 4.26%; in the assay listed under Homo sapiens, 4.05%; in assay [7] it was 6.38%; in assay [8] it was 14.1%; in assay [9], -6.07%.

Turning to `CC(C)N1CCC(NCc2cccnc2N(C)C)CC1`, the Percent Effect in [1] is -6.06%; in [2], 5.33%; in assay [3], -3.18%; in assay [4], 0.114%; with Trypanosoma cruzi, 0.487%; in assay [5] it was 2.6%. In addition, the Percent Effect in assay [6] is 7.15%; in the assay filed under Homo sapiens, 0.898%; in assay [7], -0.546%; in assay [8], 8.64%; in assay [9] it was -4.8%.

Turning to `CCc1cccc(OCC(=O)N2CCCC(n3cncn3)C2)c1` (stereo unspecified), the Percent Effect in [1] was -5.42%; in [2] it was 13.5%; in [3], 1.85%; in assay [4], -1.09%; in the assay on Trypanosoma cruzi, -5.57%; in assay [5] it was 2%. The Percent Effect is 13% in assay [6]; 14.3% in the assay listed under Homo sapiens; 5.42% in assay [7]; 11.1% in assay [8]; -4.63% in [9].

As for `c1ccc(-c2noc(CN3CCc4cncnc4C3)n2)nc1`, the Percent Effect is -3.61% in assay [1]; 10.5% in assay [2]; -27.7% in assay [3]; 10.3% in assay [4]; 8.65% with Trypanosoma cruzi; 1.92% in assay [5]. The Percent Effect in assay [6] is 9.02%; in the assay listed under Homo sapiens, -4.25%; in [7], 13.2%; in assay [8] it was 12.2%; in assay [9] it was -10.6%.

In the case of `Cc1occc1C(=O)N1CCC2(CC1)C(c1cnn(C)c1)CC(=O)N2C` (stereo unspecified), the Percent Effect in assay [1] is -5.4%; in assay [2], 13.5%; in assay [3], 6.87%; in assay [4] it was -12.9%; with Trypanosoma cruzi, -4.59%; in assay [5] it was 1.59%. The Percent Effect was 11.5% and 13.8% in the assay on N/A; 15.9% in the assay filed under Homo sapiens; -11.9% in assay [7]; 7.69% in assay [8]; -4.17% in assay [9].

On to `CNS(=O)(=O)Cc1ccc(CNc2cncc(-n3cccn3)n2)cc1`, for which the Percent Effect in [1] is -1.63%; in assay [2], 18.2%; in [3], 3.34%; in [4] it was 6.42%; in the assay with Trypanosoma cruzi, 5.24%; in assay [5], 0%. The Percent Effect in the assay with N/A was 16.1% and 14.8%; in the assay filed under Homo sapiens, 18.8%; in assay [7], 7.77%; in [8], 24.4%; in assay [9] it was -12.2%.
